Rac1 wt modul – wildtype Rac1 GTP binding modulators, primary screen, biochemical, GST-Rac1 beads, flow cytometry, multiplex; Ras-related C3 botulinum toxin substrate 1 (Homo sapiens), P63000; fluorescent GTP binding; actives lie on both sides; 0 = cold GTP competed, 100 = untreated; GTP binding activity (% of control), % at 10 µM; 190,000 tested, 0.27% active;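 active = GTP binding activity at least 20 points away from the 100% control level, either lower or higher; inconclusive = compound flagged as likely green fluorescent, judged across all proteins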
HRas wt GTP – modulators of GTP binding to HRas wildtype, primary screen, biochemical, bead-based flow cytometry, multiplex | GTPase HRas (Homo sapiens), P01112 | 190,000 tested, 0.14% active | GST-Ras wt beads, Bodipy-FL-GTP binding; actives lie on both sides | GTP binding activity, % at 10 µM;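 active = GTP binding activity at least 20% away from the 100% baseline, either lowered as inhibitor or raised as activator; inconclusive = flagged as likely green fluorescent, judged across all proteins in the well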;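 also: 0% = unlabeled GTP competition control and 100% = no-compound control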
Target sequence (P01112 whole entry, looked up): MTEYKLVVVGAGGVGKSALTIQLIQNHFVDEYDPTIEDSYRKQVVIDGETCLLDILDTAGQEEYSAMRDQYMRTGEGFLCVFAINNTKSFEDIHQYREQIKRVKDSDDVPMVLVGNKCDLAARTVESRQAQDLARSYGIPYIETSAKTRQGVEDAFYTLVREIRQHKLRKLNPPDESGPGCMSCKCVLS
Rab7 wt modul – modulators of GTP binding to Rab7, primary screen, biochemical, wildtype, multiplex bead flow cytometry; GTP binding activity (percent of control), % at 10 µM; 190,000 tested, 0.055% active; GST-Rab7 beads, fluorescent GTP binding; actives lie on both sides; untreated = 100%, excess cold GTP = 0%;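 active = fluorescent GTP binding to Rab7 beads changed by at least 20 points from the 100% baseline, either direction, mostly lower; inconclusive = compound itself probably fluorescent, or too few beads counted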;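 also: median green fluorescence of bound Bodipy-FL-GTP per Rab7 bead population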
Cdc42 wt GTP – modulators of GTP binding to wildtype Cdc42, primary screen, biochemical, multiplex bead flow cytometry, Bodipy-GTP; Cell division control protein 42 homolog (Homo sapiens), P60953; GST-Cdc42 beads; actives lie on both sides; percent activity (GTP binding), % at 10 µM; 190,000 tested, 0.2% active; AID 761, 2007;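 active = percent activity GTP binding at least 20 points away from the 100% baseline, either down as inhibitor or up as activator; inconclusive = compound flagged as likely green fluorescent from well-wide comparison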;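 also: median bead fluorescence of bound Bodipy-FL-GTP at 100 nM; 0% = excess unlabeled GTP control and 100% = no compound control; below 100% means less GTP binding so inhibitor and above means activator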
Target sequence (P60953 whole entry, looked up): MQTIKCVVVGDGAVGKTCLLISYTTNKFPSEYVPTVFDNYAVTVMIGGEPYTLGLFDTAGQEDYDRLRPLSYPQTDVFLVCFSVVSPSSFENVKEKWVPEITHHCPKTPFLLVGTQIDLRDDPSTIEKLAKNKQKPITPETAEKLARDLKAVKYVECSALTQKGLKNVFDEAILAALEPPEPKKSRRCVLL
Rac1 mut GTP – GTP binding modulators of activated mutant Rac1, primary screen, biochemical, bead-based flow cytometry, multiplex, fluorescent GTP | Ras-related C3 botulinum toxin substrate 1 (Homo sapiens), P63000 | GST-Rac1 activated beads; actives lie on both sides; 100% means binding = to untreated wells | percent activity (GTP binding), % at 10 µM | 190,000 tested, 0.11% active | AID 764, 2007;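 active = GTP binding at least 20 percentage points away from the 100% baseline, in either direction, so actives lie on both sides; inconclusive = Compound likely fluorescent itself, or too few beads counted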
Rab2 wt GTP – modulators of GTP binding to Rab2A wildtype, primary screen, biochemical, dog, bead-based flow cytometry, multiplex. Ras-related protein Rab-2A (Canis lupus familiaris), P61105. 190,000 tested, 0.19% active. GST-Rab2 wt beads, Bodipy-GTP binding. GTP binding activity, % at 10 µM. AID 760, 2007;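 active = GTP binding activity at least 20 points away from 100%, either lowered or raised; inconclusive = signal likely due to the compound's own green fluorescence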;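 also: 0% = beads with excess unlabeled GTP and 100% = no-compound control corrected for plate trend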
* marks the source's active call; other numbers are inactive results; ? = inconclusive; [ ] = another dose, or the depositor's remark. Shown are actives, neighbours in structure and some others; about 0.4% of the full set was active somewhere.

SMILES | Rac1 wt modul | HRas wt GTP | Rab7 wt modul | Cdc42 wt GTP | Rac1 mut GTP | Rab2 wt GTP
COc1cc2c(cc1OC)-c1cc(NC3CCCCCC3)nc(=O)n1CC2 | 80.0 | 75.0* | 84.0 | 77.0* | 86.0 | 75.0*
O=C(CN1CCCCCC1)N/N=C/c1cccc(Cl)c1Cl | 106.0 | 102.0 | 102.0 | 105.0 | 100.0 | 101.0
COc1cc(/C=C2/SC(=Nc3ccc(O)cc3)NC2=O)cc(OC)c1O | 59.0* | 74.0* | 86.0 | 69.0* | 79.0* | 70.0*
O=C1C2C3C=CC(C4CC34)C2C(=O)N1/N=C/c1cccs1 (stereo not drawn) | 102.0 | 98.0 | 104.0 | 99.0 | 98.0 | 97.0
COc1cc(NS(=O)(=O)c2ccc(Nc3nc(-c4ccccc4)cs3)cc2)nc(OC)n1 | 73.0* | 79.0* | 80.0 | 71.0* | 82.0 | 77.0*
COc1cccc2c(SCC(=O)N/N=C/c3ccccc3)cc(C)nc12 | 96.0 | 94.0 | 99.0 | 99.0 | 95.0 | 97.0
O=C(O)c1cc([N+](=O)[O-])ccc1NCc1ccccc1 | 204.0*[activator] | 150.0*[activator] | 137.0*[activator] | 172.0*[activator] | 146.0*[activator] | 153.0*[activator]
CN(/N=C/c1ccco1)C1=NS(=O)(=O)c2ccccc21 | 64.0* | 76.0* | 85.0 | 71.0* | 80.0 | 73.0*
CCOC(=O)c1ccc(NC(=O)N2CCN(c3cccc(OC)c3)CC2)cc1 | 97.0 | 96.0 | 99.0 | 93.0 | 92.0 | 95.0
Cc1ccccc1OCCn1cc(/C(N)=N/O)c2ccccc21 | 90.0 | 93.0 | 95.0 | 89.0 | 92.0 | 90.0
CCc1ccc(NS(=O)(=O)c2ccc3[nH]cc(C(=O)N4CCc5ccccc54)c(=O)c3c2)cc1 | 92.0 | 93.0 | 91.0 | 70.0* | 95.0 | 93.0
O=C(Nc1cc(S(=O)(=O)Nc2ccccc2Cl)ccc1O)c1sc2cc(Cl)ccc2c1Cl | 83.0 | 87.0 | 94.0 | 80.0 | 78.0* | 85.0
O=C(COC(=O)/C=C/c1ccc(Cl)cc1)Nc1ccc2c(c1)OCCO2 | 79.0* | 81.0 | 87.0 | 83.0 | 78.0* | 76.0*
Cc1ccccc1-c1nnc(-c2ccc(Cl)cc2)o1 | 99.0 | 98.0 | 97.0 | 101.0 | 97.0 | 98.0
Clc1cnc(N/N=C/c2ccco2)c(Cl)c1 | 104.0 | 101.0 | 100.0 | 99.0 | 100.0 | 100.0
CCOC(=O)C1=C(C)OC(N)=C(C#N)C1c1cc2c(cc1[N+](=O)[O-])OCO2 (stereo not drawn) | 98.0 | 96.0 | 98.0 | 98.0 | 98.0 | 98.0
Cc1ccc(N=Nc2c(N)[nH]n3c(=O)cc(C)nc23)cc1 | 75.0* | 87.0 | 92.0 | 88.0 | 88.0 | 81.0
Cc1nn(CCc2nn[nH]n2)c2nc(-c3ccc(C4CCCCC4)cc3)cc(C(F)(F)F)c12 | 79.0* | 82.0 | 84.0 | 77.0* | 78.0* | 81.0
O=C(CN1CCCCC1)N1CCCc2ccccc21 | 106.0 | 103.0 | 100.0 | 104.0 | 101.0 | 102.0
Clc1ccc(CNc2ccc3nnc(-c4ccccc4)n3n2)cc1 | 98.0 | 97.0 | 94.0 | 98.0 | 97.0 | 97.0
CS(=O)(=O)c1ccc(C(=O)OCc2nnc(-c3ccccc3)o2)cc1[N+](=O)[O-] | 89.0 | 87.0 | 100.0 | 76.0* | 74.0* | 85.0
Cc1cccc(-n2nc(CC#N)c(C#N)c2N)c1 | 82.0 | 82.0 | 90.0 | 82.0 | 91.0 | 78.0*
Cc1ccc(S(=O)(=O)ON=C2CCN(S(=O)(=O)c3ccccc3)CC2)cc1 | 97.0 | 97.0 | 99.0 | 95.0 | 97.0 | 97.0
CCn1c(O)c(/C=C/C=C/C=Nc2ccccc2)sc1=S | 94.0 | 96.0 | 102.0 | 95.0 | 93.0 | 98.0
COc1ccc(-n2cc(-c3ccccc3)c3c(N4CCOCC4)ncnc32)cc1 | 99.0 | 97.0 | 94.0 | 97.0 | 98.0 | 96.0
SMILES | Rac1 wt modul | HRas wt GTP | Rab7 wt modul | Cdc42 wt GTP | Rac1 mut GTP | Rab2 wt GTP
Cc1cc(C)n(CCNC(=O)CC2C(=O)NCCN2CC2CCCCC2)n1 (stereo not drawn) | 100.0 | 98.0 | 99.0 | 99.0 | 95.0 | 98.0
Cc1ccc(NC(=S)Nc2ccc3nc(-c4ccccn4)c(-c4ccccn4)nc3c2)cc1C | 125.0*[activator] | 103.0 | 105.0 | 101.0 | 104.0 | 100.0
Cc1ccc(-n2c3nc(=O)[nH]c(=O)c-3cc3cc([N+](=O)[O-])ccc32)cc1 | 77.0* | 82.0 | 87.0 | 80.0 | 80.0 | 82.0
COc1ccc2cc(C)c3nnc(SCc4cccnc4)n3c2c1 | 86.0 | 82.0 | 95.0 | 79.0* | 90.0 | 83.0
O=C(O)CCCNc1ccc(S(=O)(=O)N2CCCCC2)cc1 | 101.0 | 98.0 | 102.0 | 96.0 | 97.0 | 97.0
CCOc1ccc2nc(SCC(=O)N3c4ccccc4Sc4ccccc43)c(C#N)cc2c1 | 105.0 | 102.0 | 102.0 | 100.0 | 100.0 | 100.0
CC/C(O)=C(/C#N)c1nnc2n1CCCCC2 | 104.0 | 101.0 | 102.0 | 103.0 | 100.0 | 102.0
CCN(CC)S(=O)(=O)c1ccc2oc(C(=O)N3CCCCCC3)c(C)c2c1 | 107.0 | 109.0 | 103.0 | 112.0 | 101.0 | 109.0
O=C1c2ccccc2-c2onc3ccc(Oc4ccccc4)c1c23 | 79.0* | 81.0 | 88.0 | 78.0* | 68.0* | 79.0*
COc1ccc(/C=N/NC(=O)Nc2nonc2N)cc1 | 105.0 | 103.0 | 98.0 | 102.0 | 101.0 | 99.0
CCCC/C(O)=C1\C(=O)CC(C)(C)CC1=Nc1ccc(N)cc1 | 89.0 | 95.0 | 102.0 | 92.0 | 90.0 | 96.0
Cc1cc(C(=O)Cn2nc(C(=O)O)c3ccccc3c2=O)c(C)n1-c1ccc(OC(F)F)cc1 | 90.0 | 82.0 | 90.0 | 79.0* | 83.0 | 80.0
CC1Cc2ccccc2N1C(=O)C1CCCN(S(=O)(=O)c2cccc3cccnc23)C1 (stereo not drawn) | 105.0 | 103.0 | 98.0 | 105.0 | 101.0 | 102.0
CC1=C(C#N)c2nc(N)c(C#N)c(C)c2/C1=C\c1ccc(-c2ccccc2C(=O)O)o1 | 75.0* | 81.0 | 88.0 | 78.0* | 81.0 | 76.0*
O=C(O)c1cccc(-n2cccc2/C=C2/NC(=O)N(c3ccc(Cl)cc3)C2=O)c1 | 67.0* | 82.0 | 88.0 | 72.0* | 76.0* | 75.0*
CCC1CCc2c(n(C)c3ccccc3c2=O)O1 (stereo not drawn) | 98.0 | 96.0 | 101.0 | 97.0 | 99.0 | 96.0
COc1cc(/C=C/C(=O)OCC(=O)c2c(N)n(C)c(=O)n(C)c2=O)ccc1OCC#N | 83.0 | 88.0 | 92.0 | 85.0 | 89.0 | 82.0
COc1ccc(S(=O)(=O)Cc2ccc(C(=O)N3CCN(c4ccc(Cl)cc4)CC3)o2)cc1 | 108.0 | 104.0 | 102.0 | 102.0 | 101.0 | 105.0
Cc1cc(Cl)ccc1OCC(=O)OCC(=O)Nc1ccc(F)c([N+](=O)[O-])c1 | 97.0 | 74.0* | 89.0 | 77.0* | 91.0 | 64.0*

Source: PubChem BioAssay (NMMLSC)
